{
  "source": "the antibiotic and cytotoxicity screens of Wong et al. (2023)",
  "note": "About 500 (1.3%) of roughly 39,000 compounds were called active. The sample as a whole holds a higher share of actives than the screen did.",
  "data": [
    {"system": "S. aureus RN4220", "experiment": "growth inhibition call (relative growth <= 0.2)", "conditions": "50 µM", "values": [
      {"smiles": "COc1ccc(S(=O)(=O)Nc2ccc3c(c2)C(=O)N([C@@H](C)CO)C[C@@H](C)[C@H](CN(C)C(=O)Nc2ccc4c(c2)OCO4)OCCCC[C@@H](C)O3)cc1", "growth inhibition call": "inactive"},
      {"smiles": "Cc1cc(C(C)(C)C)c(O)c(C(C)(C)C)c1", "growth inhibition call": "inactive"},
      {"smiles": "C[C@H]1CN([C@@H](C)CO)S(=O)(=O)c2ccc(C#Cc3cccnc3)cc2O[C@H]1CN(C)C(=O)CN(C)C", "growth inhibition call": "inactive"},
      {"smiles": "O=C(/C=C/c1cccc(-c2cn(CC(=O)N3CCC4(CC3)C(=O)NCN4c3ccccc3)nn2)c1)NO", "growth inhibition call": "inactive"},
      {"smiles": "Cc1cc(C2CCCCC2)n(O)c(=O)c1.NCCO", "growth inhibition call": "active"},
      {"smiles": "CO[C@@H]1[C@@H](O[C@@H]2O[C@H](C)[C@@H](O[C@H]3C[C@@](C)(O)[C@@H](OC(=O)CC(C)C)[C@H](C)O3)[C@H](N(C)C)[C@H]2O)[C@@H](CC=O)C[C@@H](C)[C@@H](O)/C=C\\C=C/C[C@@H](C)OC(=O)C[C@H]1OC(C)=O", "growth inhibition call": "active"},
      {"smiles": "Cc1cn([C@@H]2C[C@@H](O)[C@H](CO)O2)c(=O)[nH]c1=O", "growth inhibition call": "inactive"},
      {"smiles": "C[N+](C)(CCOc1ccccc1)Cc1ccccc1.O=C([O-])c1cc2ccccc2cc1O", "growth inhibition call": "inactive"},
      {"smiles": "C[C@H](CO)N1C[C@H](C)[C@@H](CN(C)Cc2ccc3c(c2)OCO3)Oc2c(NC(=O)c3ccncc3)cccc2C1=O", "growth inhibition call": "inactive"},
      {"smiles": "COCCNC(=O)C[C@H]1CC[C@H]2[C@@H](COC[C@@H](O)CN2S(=O)(=O)c2ccccc2C)O1", "growth inhibition call": "inactive"},
      {"smiles": "C=CC[C@@H](CC(=O)NCCO)C(=O)NC[C@H](OC(=O)[C@@H](CC=C)CC(=O)OC(C)(C)C)c1ccccc1", "growth inhibition call": "inactive"},
      {"smiles": "Cc1noc(C)c1S(=O)(=O)Nc1ccc2c(c1)C(=O)N([C@H](C)CO)C[C@H](C)[C@H](CN(C)Cc1ccccc1)OCCCC[C@@H](C)O2", "growth inhibition call": "inactive"},
      {"smiles": "Cc1noc(C)c1S(=O)(=O)N(C)C[C@@H]1Oc2ccc(NS(C)(=O)=O)cc2CC(=O)N([C@H](C)CO)C[C@H]1C", "growth inhibition call": "inactive"},
      {"smiles": "C[C@H](CO)N1C[C@H](C)[C@@H](CN(C)C(=O)c2ccncc2)OCCCC[C@H](C)Oc2ccc(NS(=O)(=O)c3ccc(Cl)cc3)cc2C1=O", "growth inhibition call": "inactive"},
      {"smiles": "C[C@@H]1CCCCO[C@@H](CN(C)Cc2ccc(Cl)c(Cl)c2)[C@@H](C)CN([C@H](C)CO)C(=O)c2cc(NC(=O)C3CCCCC3)ccc2O1", "growth inhibition call": "inactive"},
      {"smiles": "COC(=O)c1cc(=O)nc2n1[C@H]1O[C@H](CO)[C@H](O)[C@H]1O2", "growth inhibition call": "inactive"},
      {"smiles": "C[C@@H]1CCCCO[C@H](CN(C)C(=O)CCCN(C)C)[C@@H](C)CN([C@H](C)CO)C(=O)c2cc(N(C)C)ccc2O1", "growth inhibition call": "inactive"},
      {"smiles": "CC(=O)C1CCC2C3CC=C4CC(OC(=O)CCC(=O)O)CCC4(C)C3CCC12C", "note": "(centres undefined)", "growth inhibition call": "inactive"},
      {"smiles": "C[C@@H]1CN([C@H](C)CO)C(=O)c2cccc(NC(=O)C3CCCCC3)c2O[C@@H]1CN(C)C(=O)Nc1ccc(C(F)(F)F)cc1", "growth inhibition call": "active"},
      {"smiles": "Cc1ccc(Cl)c(Nc2ccccc2C(=O)[O-])c1Cl.[Na+]", "growth inhibition call": "inactive"},
      {"smiles": "C[C@H](CO)N1C[C@H](C)[C@H](CN(C)C(=O)Nc2ccc3c(c2)OCO3)Oc2ncc(-c3cncnc3)cc2C1=O", "growth inhibition call": "inactive"},
      {"smiles": "C[C@H](CO)N1C[C@H](C)[C@H](CN(C)Cc2ccc(C(=O)O)cc2)OCc2ccccc2-c2c(n(C)c3ccccc23)C1=O", "growth inhibition call": "active"},
      {"smiles": "CO[C@@H]1CN(C)C(=O)c2ccc(NC(=O)Nc3ccccc3F)cc2OC[C@@H](C)N(Cc2ccccc2C(=O)O)C[C@H]1C", "growth inhibition call": "inactive"},
      {"smiles": "N=C(N)NCCC[C@@H](NC(=O)CC1(CC(=O)N2CCN([C@H]3c4ccccc4NC(=O)c4ccccc43)CC2)CCCC1)C(=O)NCCn1c(=O)n(-c2ccccc2)n(-c2ccccc2)c1=O", "growth inhibition call": "active"},
      {"smiles": "Cl.Cl.N=C(NCCCCCCNC(=N)NC(=N)Nc1ccc(Cl)cc1)NC(=N)Nc1ccc(Cl)cc1", "growth inhibition call": "active"},
      {"smiles": "O=C1c2ccccc2C(=O)c2c(NCCNCCO)ccc(NCCNCCO)c21", "growth inhibition call": "inactive"},
      {"smiles": "Cc1ncc[nH]1", "growth inhibition call": "inactive"},
      {"smiles": "Cc1nc2c(=O)n(C)c(=O)n(C)c2nc1Cl", "growth inhibition call": "active"},
      {"smiles": "Cc1ccc(S(=O)(=O)N(C)C[C@H]2OCCCC[C@@H](C)Oc3ccc(NC(=O)CCCCCC(=O)Nc4ccccc4N)cc3C(=O)N([C@H](C)CO)C[C@@H]2C)cc1", "growth inhibition call": "inactive"},
      {"smiles": "CSc1c(-c2ccc(Cl)cc2)[nH]c2ccccc12", "growth inhibition call": "active"},
      {"smiles": "C[C@@H]1CN([C@H](C)CO)C(=O)c2cc(NC(=O)NC3CCCCC3)ccc2O[C@@H](C)CCCCO[C@@H]1CN(C)S(=O)(=O)c1cccs1", "growth inhibition call": "inactive"},
      {"smiles": "OC[C@@H]1CCCCN1", "growth inhibition call": "inactive"},
      {"smiles": "Cl.N=C(N)n1cccn1", "growth inhibition call": "active"},
      {"smiles": "COc1ccc2c3c(n(c2c1)C)[C@H](CO)N(Cc1cc(cc(c1)OC)OC)C[C@]13CN(C1)C(=O)NC(C)C", "growth inhibition call": "inactive"},
      {"smiles": "CCCN(CCC)[NH2+][O-]", "growth inhibition call": "inactive"},
      {"smiles": "CN(c1ncccc1CNc1nc(Nc2ccc3c(c2)CC(=O)N3)ncc1C(F)(F)F)S(C)(=O)=O", "growth inhibition call": "inactive"},
      {"smiles": "CC(C)c1onc(-c2c(Cl)cccc2Cl)c1COc1ccc(/C=C/c2cccc(C(=O)O)c2)c(Cl)c1", "growth inhibition call": "active"},
      {"smiles": "NC(Cc1c[nH]c2ccccc12)C(=O)O", "note": "(centres undefined)", "growth inhibition call": "inactive"},
      {"smiles": "Cc1cc(C(=O)Nc2cccc3c2O[C@@H](CN(C)C(=O)NC(C)C)[C@H](C)CN([C@@H](C)CO)C3=O)n(C)n1", "growth inhibition call": "inactive"},
      {"smiles": "C=CC[C@@H](CC(=O)NCCO)C(=O)NCCOC(=O)[C@H](CC=C)NC(=O)OCC1c2ccccc2-c2ccccc21", "growth inhibition call": "inactive"},
      {"smiles": "O=C(NO)c1cccc(C(=O)N/N=C/c2cc(I)cc(I)c2O)c1", "growth inhibition call": "inactive"},
      {"smiles": "C[C@@H]1CN([C@@H](C)CO)C(=O)c2cc(NC(=O)Nc3ccc(C(F)(F)F)cc3)ccc2O[C@@H](C)CCCCO[C@H]1CN(C)C(=O)C1CCCCC1", "growth inhibition call": "inactive"},
      {"smiles": "CC1(C)C(=O)NCCN1C(=O)Cc1ccccc1", "growth inhibition call": "inactive"},
      {"smiles": "O=C(CCCCC(=O)N/N=C/c1cc(I)cc(I)c1O)NO", "growth inhibition call": "active"},
      {"smiles": "C[C@@H]1CN([C@H](C)CO)S(=O)(=O)c2ccc(C#C[C@@H](C)O)cc2O[C@@H]1CN(C)C(=O)c1ccncc1", "growth inhibition call": "inactive"},
      {"smiles": "CCCCC(=O)c1ccc(O)cc1", "growth inhibition call": "inactive"},
      {"smiles": "O=c1[nH]c2ccsc2c(=O)n1CCO", "growth inhibition call": "inactive"},
      {"smiles": "O=C(C[C@H]1CC[C@@H]2[C@H](COC[C@@H](O)CN2C(=O)Nc2ccc(Cl)cc2)O1)NCCc1ccncc1", "growth inhibition call": "inactive"},
      {"smiles": "Cc1ccc(S(=O)(=O)Nc2cccc3c2O[C@@H](CN(C)S(=O)(=O)c2cn(C)cn2)[C@H](C)CN([C@H](C)CO)C3=O)cc1", "growth inhibition call": "inactive"},
      {"smiles": "O=C(C[C@H]1C[C@@H]2c3cc(NC(=O)Nc4ccc(C(F)(F)F)cc4)ccc3O[C@@H]2[C@H](CO)O1)NCCc1ccccc1", "growth inhibition call": "inactive"},
      {"smiles": "COc1cccc2c1C(=O)c1c(O)c3c(c(O)c1C2=O)CC(O)(C(=O)CO)CC3OC1CC(N)C(O)C(C)O1", "note": "(centres undefined) [listing 1 of 2 here]", "growth inhibition call": "inactive"},
      {"smiles": "COc1ccc(S(=O)(=O)Nc2ccc3c(c2)CC(=O)N([C@@H](C)CO)C[C@@H](C)[C@@H](CN(C)S(=O)(=O)c2cn(C)cn2)O3)cc1", "growth inhibition call": "inactive"},
      {"smiles": "C[C@H]1CN([C@@H](C)CO)C(=O)Cc2cc(NC(=O)Nc3cccc4ccccc34)ccc2O[C@H]1CN(C)Cc1ccc(Oc2ccccc2)cc1", "growth inhibition call": "inactive"},
      {"smiles": "CN(C)CCC=C1c2ccccc2COc2ccccc21.Cl", "growth inhibition call": "inactive"},
      {"smiles": "CC(C)NC(=O)N(C)C[C@H]1Oc2ccc(NS(=O)(=O)c3cn(C)cn3)cc2C(=O)N([C@@H](C)CO)C[C@H]1C", "growth inhibition call": "inactive"},
      {"smiles": "COc1ccc(C#Cc2ccc3c(c2)O[C@@H](CN(C)S(=O)(=O)c2ccccc2F)[C@H](C)CN([C@H](C)CO)S3(=O)=O)cc1", "growth inhibition call": "inactive"},
      {"smiles": "C[C@H]1CCCCO[C@@H](CN(C)C(=O)Nc2ccc(C(F)(F)F)cc2)[C@@H](C)CN([C@@H](C)CO)C(=O)c2cc(NC(=O)NC3CCCCC3)ccc2O1", "growth inhibition call": "inactive"},
      {"smiles": "COc1cccc2c1C(=O)c1c(O)c3c(c(O)c1C2=O)CC(O)(C(=O)CO)CC3OC1CC(N)C(O)C(C)O1", "note": "(centres undefined) [listing 2 of 2 here]", "growth inhibition call": "inactive"},
      {"smiles": "CC(=O)N(C)C[C@H]1Oc2ncc(C#C[C@H](C)O)cc2C(=O)N([C@H](C)CO)C[C@H]1C", "growth inhibition call": "inactive"},
      {"smiles": "COCC1=C(C(=O)OC(C)OC(=O)OC(C)C)N2C(=O)C(NC(=O)C(=NOC)c3csc(N)n3)C2SC1", "note": "(centres undefined)", "growth inhibition call": "inactive"},
      {"smiles": "COc1ccc(S(=O)(=O)N2C[C@@H](O)COC[C@H]3O[C@@H](CC(=O)N[C@H]4CCN(Cc5ccccc5)C4)CC[C@@H]32)cc1", "growth inhibition call": "inactive"},
      {"smiles": "COc1ccc(S(=O)(=O)Nc2ccc3c(c2)CC(=O)N([C@@H](C)CO)C[C@@H](C)[C@@H](CN(C)C(=O)NC(C)C)O3)cc1", "growth inhibition call": "inactive"},
      {"smiles": "Cn1cnc(CCNC(=O)C[C@@H]2CC[C@@H]3[C@H](COC[C@H](O)CN3C(=O)Nc3ccc(C(F)(F)F)cc3)O2)c1", "growth inhibition call": "active"},
      {"smiles": "C[C@H]1CN([C@@H](C)CO)S(=O)(=O)c2ccc(C#Cc3ccccc3)cc2O[C@H]1CN(C)C(=O)c1ccccn1", "growth inhibition call": "inactive"}
    ]}
  ]
}
